RORg inh: inhibitors of mouse ROR gamma transcriptional activity; Potency, µM (top dose mostly 53.6 µM), without a hit: at the highest dose activity change, negative = inhibition, most hits filed as inhibitors; Drosophila S2 Gal4-RORgamma UAS-luciferase reporter, 20 h; actives 5.4% (n = 310,000); note: potency is the fitted concentration of half-maximal effect; nearly all actives have a fitted effect of over 60% in size
Target sequence (P51450 whole entry, looked up, the tested form may be a part): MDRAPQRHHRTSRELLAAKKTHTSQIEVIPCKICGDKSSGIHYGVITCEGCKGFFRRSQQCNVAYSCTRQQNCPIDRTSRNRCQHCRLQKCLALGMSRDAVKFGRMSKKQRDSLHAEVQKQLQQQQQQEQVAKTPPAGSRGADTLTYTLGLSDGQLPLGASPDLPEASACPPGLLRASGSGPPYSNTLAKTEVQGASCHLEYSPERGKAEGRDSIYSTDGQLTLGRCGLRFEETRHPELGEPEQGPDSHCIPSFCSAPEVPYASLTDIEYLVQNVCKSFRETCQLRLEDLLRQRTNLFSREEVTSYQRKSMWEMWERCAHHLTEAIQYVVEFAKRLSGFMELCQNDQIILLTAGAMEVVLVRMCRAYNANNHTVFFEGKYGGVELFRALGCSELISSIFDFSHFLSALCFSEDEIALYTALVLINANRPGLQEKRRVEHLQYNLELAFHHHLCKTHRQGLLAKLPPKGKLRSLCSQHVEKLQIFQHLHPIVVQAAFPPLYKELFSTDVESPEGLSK
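In this cell-based reporter format, copper sulfate (700 uM final) drives Gal4–ROR gamma fusion expression from a metallothionein promoter in Drosophila Schneider cells; compounds preincubated 1 hr, reporter read after 20 hr at ambient temperature.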
TDP1 cell CPT: growth inhibition of DT40 Tdp1-/-;hTDP1 cells with camptothecin (screen for TDP1 inhibitors); Potency, µM (titrated, usually from 46.2 µM), for the others: top-dose activity change, negative = growth inhibition, actives largely listed as inhibitors; chicken DT40 Tdp1-/-;hTDP1 cells + 20 nM CPT, ATP luminescence, 48 h; actives 12% (n = 420,000); note: potency is the fitted concentration of half-maximal effect; nearly all actives have a fitted effect of over 55% in size
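Chicken DT40 Tdp1-/- cells complemented with human TDP1, 400 cells/well, exposed to compounds plus 20 nM camptothecin for at least 48 h at 37 C; viability read as ATP content by CellTiter-Glo luminescence.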
Gal4-VP16 FLuc: inhibits Gal4-VP16 luciferase reporter, ROR gamma counter-screen; actives 3.5% (n = 310,000); Potency, µM (doses to about 53.6 µM), for inactives: at the highest dose activity, negative = inhibition, most hits filed as inhibitors; Drosophila S2 Gal4-VP16 UAS-luciferase, luminescence, 20 h;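 note: Gal4-VP16 expression switched on by copper sulfate through the metallothionein promoter; potency is the fitted concentration of half-maximal effect; nearly all actives have a fitted effect of over 50% in size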
DT40 TDP1 no CPT: qHTS for Inhibitors of human tyrosyl-DNA phosphodiesterase 1 (TDP1): qHTS in cells in absence of CPT. DT40 Tdp1-/- hTDP1 cells, no CPT, ATP luminescence, 48 h. Potency, µM (titrated, usually from 46.2 µM), without a hit: top-dose activity change, negative = growth inhibition, hits mostly inhibitors. actives 15% (n = 420,000); note: potency is the fitted concentration of half-maximal effect; nearly all actives have a fitted effect of over 55% in size
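A cellular qHTS used chicken DT40 cells lacking endogenous Tdp1 but carrying stably transfected human TDP1. Compounds were applied without camptothecin, and cell growth kinetics were judged by ATP-dependent luminescence after ≥48 hr.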
IL-1B inflam inh: blocks inflammasome-driven IL-1 beta release; activity change, % at 57.5 µM; THP-1 LPS/ATP IL-1B secretion, AlphaLISA, 16 h; active compounds read low; actives 4.7% (n = 360,000); in the data active = activity change below about -50%; inconclusive = mostly about -30% to -49%
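Secreted IL-1B measured by AlphaLISA bead assay after 16 h compound exposure of THP-1 cells; compounds (final up to 57.5 uM) added 1 h before LPS (250 ng/mL) and ATP (1.25 mM) stimulation; lower signal means less secretion.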
LDHA block: inhibitors of human lactate dehydrogenase A. P00338. actives 0.15% (n = 480,000). activity change, % (values are at about 110 or 230 µM). purified LDHA, NADH/diaphorase-resazurin fluorescence; active compounds read low; in the data active = activity change below about -30%; inconclusive = mostly about -25% to -30%;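 note: plate controls were DMSO wells for no effect and wells without enzyme for full effect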
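Enzyme activity of human lactate dehydrogenase 5 (2 nM; 0.06 mM NADH, 0.2 mM pyruvate, 5 min, RT) is measured via a resazurin/diaphorase fluorescence readout of residual NADH.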
Starred values were filed as active, the others as inactive; i = inactive; ? = inconclusive; · = not tested or not shown. A selection: hits, their analogues and other compounds. The true share with any hit is near 18%. Unless noted, calls come from the whole dose curve; as a rule, active = well fitted curve in the direction sought with a large enough effect; inconclusive = small, poorly fitted or top-dose-only effect, or another doubt; inactive = no such curve, though single readings can be large; an effect the other way counts as inactive or inconclusive. Unless noted, % is set by controls: 0 for no effect and ±100 for the full control effect.

SMILES	RORg inh	TDP1 cell CPT	Gal4-VP16 FLuc	DT40 TDP1 no CPT	IL-1B inflam inh	LDHA block
COc1cccc(C(=O)NCC(c2ccc3c(c2)OCO3)N2CCOCC2)c1 (stereo not drawn)	·	-19%	·	-17%	·	0
Cc1ccc(C)c(-n2ncc3c(NNC(=O)C4CCCCC4)ncnc32)c1	·	·	·	·	·	-1
CC(C)(C)OC(=O)N1CCC(c2c(C(=O)Nc3ccc4c(c3)OCCO4)cnn2-c2ccc(Cl)cc2)CC1	·	?	·	?	·	-7
Cc1nc(-[n+]2nc(-c3ccncc3)nn2-c2ccccc2)sc1C	·	1.5µM*	·	1.8µM*	?	16
O=C(O)c1ccc2nc(-c3ccco3)c(-c3ccco3)nc2c1	-6%	-10%	-7%	-24%	8	21
O=C(NCC(=O)N(Cc1ccccc1)C(C(=O)NCC1CCCO1)c1ccccc1)c1ccco1 (stereo not drawn)	-3%	-11%	7%	-30%	-17	-11
O=C(N/N=C1\CCCc2ccccc21)c1ccccc1Cl	7%	2.1µM*	6%	-25%	-18	-1
COc1ccc(C[C@H]2CN3C(=NC[C@@H]3Cc3ccccc3)N2CCNC(=O)CCC2CCCCC2)cc1	?	13µM*	-17%	16µM*	-21	4
CCN(C(=O)CN1C(=O)COc2ccc(S(=O)(=O)N3CCOCC3)cc21)c1cccc(C)c1	·	?	·	18µM*	·	-16
COC(=O)N1CCC2(CC1)CN(C(c1ccccc1)c1ccccc1)C2	-8%	-6%	8%	?	·	·
CS(=O)(=O)c1ccc(C(=O)COC(=O)COc2ccc3ccccc3c2)cc1	·	·	·	·	·	5
COc1cc(C(=O)N2CCN(C(=O)c3cc(-c4ccc(Br)cc4)n[nH]3)CC2)cc(OC)c1OC	29%	21µM*	-5%	26µM*	-10	2
Cc1ccc(C(O)c2ncc(-c3cccc(C(F)(F)F)c3)[nH]2)cc1 (stereo not drawn)	·	?	·	18µM*	-12	-8
CC(=O)c1cccc(NC(=O)c2ccc([N+](=O)[O-])o2)c1	·	8.2µM*	·	15µM*	-87*	8
CC[C@H]1CCCCc2ccccc2[C@@H](C(=O)C[C@@H](O)CC(C)=O)OC1=O	·	15µM*	·	?	36	1
COc1ccc(N=C/C(C(=O)C(F)(F)F)=C(\O)c2cccs2)cc1	·	·	·	·	·	13
CC(C)Cn1c2c(c(=O)[nH]c1=O)C(C(F)(F)F)(C(F)(F)F)N=C(CCC1CCCCC1)N2	?	6.5µM*	11µM*	4.1µM*	-6	-5
Cc1cccc(OCCCC(=O)O)c1	-21%	-5%	-7%	-13%	28	-5
Cc1nc2c3ccccc3nn2c(C)c1CCC(=O)Nc1ccc(C(N)=O)cc1	·	·	·	·	·	0
COc1ccccc1N=C1NN=C(c2ccc3c(c2)CC(C)N3S(C)(=O)=O)CS1 (stereo not drawn)	·	·	·	·	·	2
COc1ccc(CCNC(=O)CCc2c(C)c3cc4c(C)coc4c(C)c3oc2=O)cc1OC	·	21µM*	·	8.2µM*	·	-7
O=C(Nc1ccc(Cl)c(Cl)c1)c1cccnc1	34%	?	1%	?	-8	-2
CCCOc1cc(S(=O)(=O)N2CCCC2)c(C)cc1C	·	·	·	·	·	-4
CCN1CCN(Cc2c(O)ccc3c(=O)c(Oc4ccccc4Cl)c(C(F)(F)F)oc23)CC1	·	?	·	21µM*	·	4
COc1cc(NC(=O)c2cc(C)nc3ccccc23)cc(OC)c1OC	1%	-16%	7%	-7%	26	9
COc1ccc(OC)c(CCNC(=O)c2cnn(-c3ccccc3Cl)c2C2CCN(C(=O)OC(C)(C)C)CC2)c1	·	18µM*	·	13µM*	·	1
CCc1ccccc1Nc1cc(C(=O)NC(C)c2ccccc2)c2ccccc2n1 (stereo not drawn)	·	29µM*	·	?	·	1
Cc1cc(Cl)ccc1OCC(=O)Nc1ccc(N2CCN(C(=O)c3cccs3)CC2)cc1	·	·	·	·	·	6
COc1cc(/C=C/C(C)=NNc2ccccc2)ccc1O	·	3.7µM*	·	4.1µM*	-94*	5

Screens from PubChem BioAssay.
